High-throughput results as filed in PubChem BioAssay.
In the library only some 15% were active in any assay of this set; here they are far more common.
DT40 TDP1 CPT: DT40-hTDP1 cell growth loss with CPT; Potency, µM (series often up to 46.2 µM), without a hit: at the highest dose activity change, negative = growth inhibition, hits mostly inhibitors; chicken DT40 Tdp1-/-;hTDP1 cells + 20 nM CPT, ATP luminescence, 48 h; 420,000 tested, 12% active; further: nearly all actives have a fitted effect of over 55% in size
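Chicken DT40 Tdp1-/- cells complemented with human TDP1, 400 cells/well, exposed to compounds plus 20 nM camptothecin for at least 48 h at 37 C; viability read as ATP content by CellTiter-Glo luminescence.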
ALOX12 inh: inhibitors of human 12S-lipoxygenase ALOX12; Potency, µM (doses to about 108 µM), inactives show at the top dose activity change, negative = inhibition, usual class: inhibitors; P18054; purified 12hLO, xylenol orange hydroperoxide absorbance; 580,000 tested, 1.1% active; AID 1671190
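Purified human 12hLO at 150 nM in 25 mM Hepes, 0.01% Triton X-100, pH 7.0, preincubated 15 min at room temperature with compound. Reaction started with 40 uM arachidonic acid, 30 min at room temperature. Hydroperoxide measured by Fe-xylenol orange, 573/405 nm absorbance ratio.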
DT40 TDP1 no CPT: qHTS for Inhibitors of human tyrosyl-DNA phosphodiesterase 1 (TDP1): qHTS in cells in absence of CPT. DT40 Tdp1-/- hTDP1 cells, no CPT, ATP luminescence, 48 h. Potency, µM (titrated, usually from 46.2 µM), without a hit: at the top dose activity change, negative = growth inhibition, usual class: inhibitors. 420,000 tested, 15% active; further: nearly all actives have a fitted effect of over 55% in size
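Growth of hTDP1-complemented DT40 Tdp1-knockout cells is measured by ATP luminescence after at least 48 hr compound exposure at 37 °C, with DMSO substituting for the 20 nM CPT used in the parallel screen.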
RORgamma inh: inhibitors of mouse ROR gamma transcriptional activity. P51450. Drosophila S2 Gal4-RORgamma UAS-luciferase reporter, 20 h. Potency, µM (doses to about 53.6 µM), for inactives: at the top dose activity change, negative = inhibition, usual class: inhibitors. 310,000 tested, 5.4% active; further: nearly all actives have a fitted effect of over 60% in size
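Luminescence from a UAS-regulated Photinus luciferase reporter in stably transfected Drosophila Schneider cells is measured; decreased signal marks ROR gamma inhibition. Fusion expression is induced by 700 uM copper sulfate for 20 hr.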
ELG1 DNA repair: inhibitors of ELG1-dependent DNA repair in HEK293T cells; AID 504467; HEK293T ELG1-luciferase reporter, luminescence, 16 h; DNA damage induced by 5-fluorouridine; Potency, µM (highest dose often 46.1 µM), for inactives: at the highest dose activity change, negative = inhibition, hits mostly inhibitors; 330,000 tested, 2.3% active; further: nearly all actives have a fitted effect of over 55% in size
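Quantitative HTS, concentration-response format. 2,000 cells/well co-treated with 5-fluorouridine and compound, 16 hr in 5% CO2 at 37 °C; ONE-Glo luminescence read after 30 min.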
Gal4-VP16 FLuc: inhibits Gal4-VP16 luciferase reporter, ROR gamma counter-screen; AID 2546; Potency, µM (doses to about 53.6 µM), for inactives: at the top dose activity, negative = inhibition, actives largely listed as inhibitors; 310,000 tested, 3.5% active; Drosophila S2 Gal4-VP16 UAS-luciferase, luminescence, 20 h;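 further: Gal4-VP16 expression switched on by copper sulfate through the metallothionein promoter; nearly all actives have a fitted effect of over 50% in size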
An asterisk follows results filed as active; ? = inconclusive; nt = not tested or not shown; [ ] = remark or other dose. The call rests on the fitted dose curve; in most records, active means well fitted curve in the direction sought with a large enough effect; inconclusive means small, poorly fitted or top-dose-only effect, or another doubt; inactive means no such curve, though single readings can be large; an effect the other way counts as inactive or inconclusive. On the % scale 0 is the no-effect control and ±100 the full control effect; potency means the concentration at half of the fitted maximal effect.

SMILES	DT40 TDP1 CPT	ALOX12 inh	DT40 TDP1 no CPT	RORgamma inh	ELG1 DNA repair	Gal4-VP16 FLuc
CCOC(=O)CSC1=C(C#N)C(c2ccc3c(c2)OCO3)CC(=O)N1 (centres undefined)	?	-3%	21µM*	-2%	nt	0%
C=CCOc1ccccc1CNc1ccc2[nH]c(=O)[nH]c2c1	?	1%	21µM*	7%	?	-7%
COc1ccc(S(=O)(=O)N2CCCCC2)cc1NC(=O)Cn1cnc2ccccc2c1=O	-7%	-1%	7%	nt	3%	nt
CC(Sc1cccc[n+]1[O-])C(=O)Nc1cccc([N+](=O)[O-])c1 (centres undefined)	13%	-21%	-1%	25%	?	-16%
O=C(O)CC/C(=N\Nc1ccc(S(=O)(=O)N2CCCC2)cc1[N+](=O)[O-])c1cccs1	-26%	-5%	-30%	-20%	21µM*	11%
COc1ccc(NC(=O)N2CCC3(CC2)SCC(=O)N3Cc2ccco2)c(OC)c1	nt	12%	nt	nt	nt	nt
O=C(c1ccc(Cl)cc1)N1CCC2(C1)C(=O)Nc1ccccc12 (centres undefined)	nt	1%[6.33 µM]	nt	nt	nt	nt
C[C@H]1CN([C@@H](C)CO)S(=O)(=O)c2ccc(Br)cc2O[C@H]1CN(C)C(=O)c1ccccc1F	nt	-5%	nt	nt	nt	nt
Cc1ccc(-n2cc(CNCCc3cscn3)c(-c3ccc(F)cc3)n2)cc1	?	?	23µM*	-44%	7%	27%
CC1(C)C2CC=C(/C=N/NC(=O)c3ccccc3O)C1C2 (centres undefined)	-2%	0%	-7%	8.9µM*	2%	?
COC1/C=C\OC2(C)Oc3c(C)c(O)c4c(c3C2=O)C2(C=C(NC(=O)/C(C)=C\C=C/C(C)C(O)C(C)C(O)C(C)C(OC(C)=O)C1C)C4=O)OCC(=O)O2 (centres undefined)	nt	5µM*	nt	nt	nt	nt
COCCNc1cc(C)nc2c(-c3ccccc3OC)c(C)nn12	-4%	23%	-11%	-12%	1%	2%
Cc1ccccc1NC(=O)NCc1ccc2c(c1)OCO2	-9%	-9%	5%	-21%	?	-4%
CC(C)Oc1ccc(F)cc1-c1cc(C(=O)NCc2ccc(C(F)(F)F)cc2)[nH]n1	16µM*	-2%	?	nt	nt	nt
CCOc1cc(C2NC(=O)NC2=O)ccc1O (centres undefined)	2%	-22%	-8%	-13%	-1%	5%
CC(C)N1CCc2c(sc(NC(=O)c3ccc(S(=O)(=O)N4CCOCC4)cc3)c2C#N)C1	23µM*	nt	21µM*	3%	0%	-4%
Cc1ccc(NC(=O)CN2CCCC2c2cccs2)cc1S(=O)(=O)N1CCCCC1 (centres undefined)	18µM*	7%	23µM*	nt	?	nt
Fc1ccccc1CNC(=S)NC1CCCCC1	-21%	nt	-1%	5µM*	0%	7.9µM*
C[C@H](NC(=O)c1nc[nH]c1C(=O)NCc1ccccc1)C(=O)OC(C)(C)C	?	12%	?	-37%	-4%	-3%
CS(=O)(=O)N(CC(=O)N1CCN(Cc2ccc3c(c2)OCO3)CC1)Cc1ccc(Cl)cc1	11µM*	-4%	?	-20%	12µM*	10µM*
COc1ccc(OCc2nn3c(-c4cccc(OC)c4)nnc3s2)cc1	-10%	0%	-21%	5%	1%	-2%
COC(=O)NCc1ccc2c(c1)OCO2	36%	0%	-6%	-5%	0%	-2%
COc1ccc(CN(C)C2CCc3nn(C)c(=O)n3CC2)cc1Cn1cccn1 (centres undefined)	nt	37%	nt	nt	nt	nt
CCNC(=O)NC(=O)C(C)Sc1nc2ccccc2o1 (centres undefined)	nt	-11%	nt	nt	nt	nt
O=C1CC(c2ccco2)CC(O)=C1C=Nc1ccccc1-c1ccccc1 (centres undefined)	18µM*	-7%	?	?	3%	0%[10 µM]
Cc1nc2sc(-c3ccccc3)cc2c(=O)n1N	?	1%	?	7.1µM*	?	?
COC(=O)c1ccn(Cc2ccc(Cl)c(Cl)c2)n1	nt	5%	nt	nt	nt	nt
